Screening data: PubChem, National Center for Advancing Translational Sciences (NCATS)
Shown are actives, neighbours in structure and some others; about 4% of the full set was active somewhere.
GBA mod = alters purified human glucocerebrosidase activity | purified enzyme, resorufin glucoside fluorescence (screen aimed at inhibitors), 20 min | 48,000 compounds, 1.1% hits | Potency, µM | P04062; in the data active means potency below about 15 µM; inconclusive means mostly about 16 µM to 33 µM;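 further: the screen sought inhibitors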
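Wild-type enzyme at 0.2 nM final in 50mM citric acid/KH2PO4, 10mM sodium taurocholate, 0.01% tween-20, pH 5.9, with resorufin beta-D-glucopyranoside at 30 uM final. Compounds titrated, 20 min at RT, red fluorescence read; AC50 from titration.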
TSHR ag = TSH receptor (human) agonism | P16473 | HEK293-CNG-TSHR cells (CNG channel as cAMP sensor), membrane potential dye, cAMP | Potency, µM (highest dose often 57.1 µM), for the others: at the highest dose activation, usual class: activators | 73,000 compounds, 0.48% hits | AID 926; active means well fitted activation curve with a large enough effect in the main read-out, with a control signal flat, not every such curve was filed as active; inconclusive means small, poorly fitted or top-dose-only effect, or a change in a side signal; inactive means no such curve, though single readings can be large or run the other way; % of control where 0% means no effect;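 further: the control signal comes from parental cells without the receptor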
Target sequence (P16473 whole entry, looked up): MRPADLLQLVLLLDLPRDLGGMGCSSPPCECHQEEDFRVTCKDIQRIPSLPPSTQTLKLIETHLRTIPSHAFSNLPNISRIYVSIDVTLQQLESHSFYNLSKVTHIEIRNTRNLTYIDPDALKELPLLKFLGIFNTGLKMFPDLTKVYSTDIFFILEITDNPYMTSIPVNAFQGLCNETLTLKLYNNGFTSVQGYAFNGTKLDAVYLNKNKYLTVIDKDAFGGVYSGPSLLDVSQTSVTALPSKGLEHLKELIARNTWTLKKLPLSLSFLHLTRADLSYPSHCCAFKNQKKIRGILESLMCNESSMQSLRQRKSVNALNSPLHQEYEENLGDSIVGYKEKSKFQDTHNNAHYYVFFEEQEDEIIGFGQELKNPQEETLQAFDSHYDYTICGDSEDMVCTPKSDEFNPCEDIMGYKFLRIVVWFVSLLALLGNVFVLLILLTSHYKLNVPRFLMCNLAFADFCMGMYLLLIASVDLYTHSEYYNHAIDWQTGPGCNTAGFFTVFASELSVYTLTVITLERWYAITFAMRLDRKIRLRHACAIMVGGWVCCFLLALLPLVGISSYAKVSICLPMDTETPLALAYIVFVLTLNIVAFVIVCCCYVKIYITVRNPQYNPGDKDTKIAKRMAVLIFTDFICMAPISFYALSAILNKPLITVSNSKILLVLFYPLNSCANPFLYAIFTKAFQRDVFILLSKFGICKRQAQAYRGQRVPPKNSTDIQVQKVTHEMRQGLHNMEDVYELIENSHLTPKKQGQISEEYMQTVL
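HEK 293 cells stably expressing TSHR and a cAMP-gated CNG channel; parental CNG-only cells as counterscreen. Cells preloaded 60 min with membrane potential dye plus 100 uM RO 20-1724, then compound 30 min; fluorescence read at 590 nm.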
HEK293 cAMP cs = counter-screen for TSHR agonists: cAMP increase in parental HEK293; 73,000 compounds, 2.5% hits; Potency, µM (titrated, usually from 57.1 µM), inactives show top-dose activation, actives largely listed as activators; AID 938; parental HEK293 CNG cAMP sensor, membrane potential fluorescence; active means well fitted activation curve with a large enough effect; inconclusive means small, poorly fitted or top-dose-only effect; inactive means no such curve, though single readings can be large or run the other way; further: % of control where 0% means no effect; nearly all actives have a fitted effect of over 55% in size
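Parental HEK 293 cells stably expressing a modified CNG channel (no TSHR) report cAMP rise as membrane depolarization. Membrane potential dye with 100 uM RO 20-1724 was loaded for 60 min at room temperature, then compound added for 30 min; fluorescence read at 590 nm.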
PK Bst = pyruvate kinase (B. stearothermophilus) modulation; Potency, µM; purified pyruvate kinase, luminescence ATP production; ribose 5-phosphate activator present at AC10; 51,000 compounds, 1.2% hits; in the data active means potency below about 11 µM; inconclusive means mostly about 12 µM to 25 µM;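 the screen sought inhibitors and activators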;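 further: scaled between full activation by ribose 5 phosphate and full inhibition by luteolin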
Active calls of the source: *; i = inactive; ? = inconclusive; · = no result given; [ ] = dose if it differs, or a comment. Potency means the concentration at half of the fitted maximal effect.

SMILES	GBA mod	TSHR ag	HEK293 cAMP cs	PK Bst
CCCCCn1c(N)c(C#N)c2nc3ccccc3nc21	2.7*	-10%	-2%	>57
O=C1/C(=C/c2ccccc2)[C@@H](NC2CCCCC2)c2ccccc21	·	3%[11.4 µM]	18%[11.4 µM]	·
COc1ccc2cc(C(=O)CCC(=O)O)ccc2c1	·	0%[11.4 µM]	2%[11.4 µM]	·
CCCn1c(=O)c2ccccc2n2c(SCCOc3ccc(C)cc3)nnc12	>77	?	20µM*	·
CCC1CCCCN1C(=O)Cn1c(C(=O)OC)cc2sc(Cl)cc21 (stereo unspecified)	·	?	16µM*	>57
Cc1ccc(-c2noc(CCC(=O)NCCN3CCc4ccccc4C3)n2)cc1	15*	?	?	>57
CN1CCN(c2ncc3nc(CCc4ccccc4)c(=O)n(C4CC4)c3n2)CC1	·	-4%	-4%	·
CN=Cc1sc2ccccc2c1O	>77	-4%	2%	·
COc1ccc(CNc2cc(-c3ccccc3Cl)ncn2)c(OC)c1	·	?	20µM*	·
CC1(C)Cc2ccccc2-c2nnc(-c3ccc(O)cc3)n21	8.4*	9%	17%	>57
Cn1cnc([N+](=O)[O-])c1Sc1nc(N)nc2c1ncn2[C@H]1C[C@H](O)[C@@H](CO)O1	·	0%[11.4 µM]	6%[11.4 µM]	·
CCCC(=O)NCCc1c2n(c3ccc(OC)cc13)Cc1ccccc1-2	·	·	-26%	·
CCN1CCN(c2cc(C)c3cc(NC(=O)c4cncc(Br)c4)ccc3n2)CC1	3.7*	2%	4%	>57
COc1ccc(N(C(=O)Cn2nnc3ccccc32)C(C(=O)NCc2ccco2)c2ccc(C)o2)cc1 (stereo unspecified)	>77	25µM*	27%	>57
O=C(O)CNCCc1ccccc1	·	?	-56%[11.4 µM]	·
Nc1nc(N)nc(CCCCc2nc(N)nc(N)n2)n1	·	-4%[11.4 µM]	8%[11.4 µM]	·
O=C1C2=CC[C@H]3C(=O)N(C[C@@H]4CCCO4)C(=O)[C@@H]3[C@@H]2[C@H](O)[C@@H]2O[C@H]12	·	-5%[11.4 µM]	-2%[11.4 µM]	·
O=C(N[C@@H](c1ccccc1)[C@@H]1C[C@H]1C(=O)NCc1ccccn1)OCc1ccccc1	·	16%	12%	·
CC(=O)Nc1ccc(NC(=O)c2cc(C)nn2-c2ccccc2)cc1	12*	?	?	>57
NC(=O)N[C@H]1NC(=O)NC1=O	·	?	13µM*	·
COc1ccc(N(CC(O)Cn2nnc3ccccc32)S(=O)(=O)c2ccc(C)cc2)cc1 (stereo unspecified)	>77	19%	14%	5.7*
CCc1cccc(CC)c1N(COC)C(=O)Cn1nnc2ccccc21	·	·	·	6.7*
CC(C)CNS(=O)(=O)c1ccc(CCC(=O)N2CCN(Cc3ccc4c(c3)OCO4)CC2)cc1	>77	1%	1%	2.8*
CCC(C)(C)NC(=O)C(c1cccn1C)N(C(=O)Cn1nnc2ccccc21)c1ccccc1OC (stereo unspecified)	?	?	?	>57
O=c1oc2ccccc2n1CCn1c2ccccc2c2nc3ccccc3nc21	>77	?	7.9µM*	>57
SMILES	GBA mod	TSHR ag	HEK293 cAMP cs	PK Bst
CC(C)Oc1ccc(CSc2nnc3n(C)c(=O)c4c5c(sc4n23)CCCC5)cc1	>77	?	16µM*	>57
O=C(O)c1cc(=O)[nH]c(=S)[nH]1	·	2%[11.4 µM]	-4%[11.4 µM]	·
O=C(O)CCC/C=C\C[C@H]1[C@@H](/C=C\[C@@H](O)C2Cc3ccccc3C2)[C@H](F)C[C@H]1O	·	7%	-6%	·
c1ccc2[nH]c(-c3ccnc4ccccc34)nc2c1	·	-1%	-5%	·
CCC(=O)N1CCCc2cc(S(=O)(=O)N3CCN(c4ccccc4F)CC3)ccc21	·	?	25µM*	·
O=C(NC1CCCCC1)NC1CCN(S(=O)(=O)Cc2ccccc2)CC1	>77	-18%	9%	>57
CC1=C(C(=O)OCc2ccccc2)C(c2ccc(C3CCCCC3)cc2)NC(=O)N1CCCCCC(=O)O (stereo unspecified)	·	?	32µM*	·
COC(=O)NC(c1ccc2ccccc2c1)C(C(C)=O)C(=O)OC (stereo unspecified)	·	12%[11.4 µM]	3%[11.4 µM]	·
O=C(CN1CCC(c2nc3ccccc3[nH]2)CC1)Nc1ccc2c(c1)OCO2	14*	15%	9%	>57
Cc1ccc(C)c(SCC(=O)Nc2nnc(-c3ccccc3)o2)c1	>77	6%	23%	3.1*
O=C(Nc1ccc2c(c1)OCCO2)c1ccc2nccnc2c1	>77	-2%	-15%	?
CCOc1ccccc1OCc1nn2c(COc3ccccc3)nnc2s1	·	?	16µM*	>57
COc1cc(C(=O)O)ccc1OC(C)=O	i	?	?	>57
O=C(O)c1c[nH]c2c(ccc3[nH]cc(C(=O)O)c(=O)c32)c1=O	·	10%[11.4 µM]	9%[11.4 µM]	·
COc1ccc(N(CC(=O)NC2CCCC2)C(=O)Cn2nnc(-c3ccc(C)cc3)n2)cc1OC	9.4*	?	?	>57
